# Out of some 340,000 compounds screened, about 6,400 (1.9%) were called active. Entries that show only a call come without a potency. Roughly 4% stayed inconclusive and do not appear here. Calls come from the whole dose curve; as a rule, active = well fitted falling curve with a large enough effect; inconclusive = small, poorly fitted or top-dose-only effect; inactive = no such curve, though single readings can be large or run the other way. The sample as a whole holds a higher share of actives than the screen did.
# Target: ATP-dependent Clp protease proteolytic subunit (Bacillus subtilis (strain 168)) (UniProt P80244)
# Sequence (P80244 whole entry, looked up): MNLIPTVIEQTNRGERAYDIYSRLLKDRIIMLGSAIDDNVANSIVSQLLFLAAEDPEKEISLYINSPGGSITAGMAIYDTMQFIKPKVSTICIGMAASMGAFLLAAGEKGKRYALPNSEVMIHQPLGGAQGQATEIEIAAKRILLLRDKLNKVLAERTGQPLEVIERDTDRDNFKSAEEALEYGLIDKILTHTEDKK
# Experiment: qHTS Assay for Activators of ClpP; note: the source files actives as falling curves though it sought activators and does not explain the sign; nearly all actives have a fitted effect of over 65% in size
# Conditions: purified B. subtilis ClpP, FRET peptide cleavage, 20 min; series mostly up to 57.5 µM
# Summary of the method: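 FRET quenching reversal measured ClpP activation: 10 microg/mL B. subtilis ClpP at pH 8 with the FRET-FV decapeptide, read at 430 nm after 320 nm excitation. The 20-min minus 0-min signal was scaled between DMSO/no-enzyme wells and ADEP (5.8 microM final).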
# Potency is the fitted concentration of half-maximal effect.
row,Compound,Potency
1,Cc1occc1C(=O)Nc1nnc(C2CCCCC2)s1,inactive
2,O=C(NCCN1CCOCC1)c1cc(-c2cccs2)nc2ccccc12,28.2 µM (active)
3,COc1ccc(C(=O)N2CCC(C(=O)Nc3ccc(C)cc3)CC2)cc1,inactive
4,CN(C)C(=O)c1cccc(-c2cnc3c(NC=O)cc(-c4ccc(C(=O)N5CCOCC5)cc4)cn23)c1,inactive
5,COc1ccc(CCNc2nc(-c3ccc(Cl)cc3)cc(C(F)(F)F)n2)cc1OC,inactive
6,CCN(C(=O)Nc1cccc2ccccc12)c1ccccc1,inactive
7,COc1ccc2oc(=O)c(C(=O)NCc3ccccn3)cc2c1,10 µM (active)
8,CCOCCCNc1c(CC)c(C)c(C#N)c2nc3ccccc3n12,inactive
9,COc1ccc(CCNC(=O)Nc2ccc3c(c2)c(=O)n(C)n3C)cc1OC,inactive
10,Cc1cccc(NC(=O)COC(=O)c2ccccc2OCc2cccc(Br)c2)c1,inactive
11,Cc1ccc(NC(=O)[C@H](Cc2ccccc2)NC(=O)CC[C@H]2O[C@@H](n3ccc(=O)[nH]c3=O)[C@H](O)[C@@H]2O)cc1C,inactive
12,O=c1cc(O)nc(SCc2ccccc2Cl)[nH]1,28.2 µM (active)
13,Cc1ccc(NC(=S)N(CCN(C)C)Cc2cccs2)cc1C,inactive
14,COc1cc2nc(N3CCCN(C)CC3)nc(NC3CC3)c2cc1OC,inactive
15,COc1ccc(/C=C2\SC(=O)N(CCC(=O)NC3CCS(=O)(=O)C3)C2=O)cc1 (centres undefined),inactive
16,CCc1nc2ccc(C(=O)N3CCC(O)(Cc4ccccc4)CC3)cn2c1N(C)C(=O)Cc1ccccc1,inactive
17,COC(=O)[C@@]12C[C@@H](CC(=O)N3CCC(c4ccccc4)CC3)C(=O)N(Cc3ccccc3)C1=CCC(C)(C)C2,inactive
18,C[C@H](NC(=O)CC[C@H]1O[C@@H](n2ccc(=O)[nH]c2=O)[C@H](O)[C@@H]1O)c1cccc2ccccc12,inactive
19,C[C@H]1CN([C@@H](C)CO)C(=O)CCCn2nncc2CO[C@@H]1CN(C)Cc1ccc(Oc2ccccc2)cc1,inactive
20,CCOc1ccc(Cl)cc1-c1cc(C(=O)NCc2cccs2)[nH]n1,inactive
21,Cc1ccccc1OCC(=O)N(Cc1cccc(F)c1)C1CCS(=O)(=O)C1 (centres undefined),inactive
22,CCOCCC(=O)Nc1ccc2c(c1)c(=O)n(C)n2-c1ccc2ccccc2c1,inactive
23,COc1ccc(OC)c(NC(=O)C2(C)CCN2C(=O)Cc2ccccc2)c1 (centres undefined),inactive
24,CC1(C(=O)Nc2ccccc2Br)CCN1C(=O)CC1CC1 (centres undefined),inactive
25,CCc1ccc(NC(=O)c2cc3c(=O)n(Cc4cccnc4)ccc3nc2C)cc1,inactive

row,Compound,Potency
1,CC(C)C(=O)N1CCN(c2nc(-c3ccccc3)c3c(c2C#N)CC(C)(C)OC3)CC1,28.2 µM (active)
2,O=C(NC(c1ccc(-c2ccccc2)cc1)c1cnccn1)C1CCN(CCOc2ccc(Cl)cc2Cl)CC1 (centres undefined),inactive
3,O[C@@H]1C[C@H](c2ccccc2)N(Cc2cccs2)C[C@H]1n1cc(C2CC2)nn1,inactive
4,COc1ccc2c(c1)C(C)=CC(C)(C)N2C(=O)Nc1ccccc1,28.2 µM (active)
5,O=C(CSc1nnc(-c2ccco2)o1)NCC(=O)c1ccccc1,inactive
6,CN(C)c1ccc(/C=N\Nc2ccc([N+](=O)[O-])cc2[N+](=O)[O-])cc1Cl,inactive
7,C[N+](C)(C)CCNC(=O)c1c[nH]c2ccccc12,inactive
8,CN(C)CCNC(=O)c1cccc(-c2cnc3c(NC=O)cc(-c4cccc(C(F)(F)F)c4)cn23)c1,inactive
9,CCOC(=O)C1=C(N)N(c2ccc(C)cc2)C2=C(C(=O)CCC2)C1c1cccs1 (centres undefined),inactive
10,NC(c1csc(NC(=O)Nc2ccccc2Oc2ccccc2)n1)c1ccccc1Cl (centres undefined),inactive
11,CCOc1ccc(CCN2C(=O)C(=O)N([C@@H](CC(C)C)CN3CCC[C@H]3CN3C(=O)C(=O)NC[C@@H]3Cc3ccccc3)C[C@@H]2CC(C)C)cc1,inactive
12,CCC(C)CN1C(=O)CN(S(C)(=O)=O)CC1(C)C(=O)Nc1ccc2c(c1)OCCO2 (centres undefined),inactive
13,Cc1cc(Br)cn2c(Cc3cccc(F)c3)c(-c3cccc(Br)c3)nc12,inactive
14,O=C(C1CC(=O)N(c2ccc(Br)cc2)C1)N1CCCC1 (centres undefined),inactive
15,CC1(c2cccc([N+](=O)[O-])c2)CC(C)(C)N(C(=O)c2ccccc2)c2ccccc21 (centres undefined),inactive
16,COc1ccc2oc(=O)c(C(=O)N3CCN(c4ccccc4F)CC3)cc2c1,inactive
17,CC(C)c1ccc(Cn2c(COc3ccccc3)nc3ccccc32)cc1,inactive
18,Cc1ccc(-c2ccc(CCC(=O)O)n2-c2ccc(C(N)=O)cc2)cc1,inactive
19,CCOc1ccccc1NC(=O)Cn1c(=O)n(Cc2ccco2)c(=O)c2sc3ccccc3c21,inactive
20,CC1(C)C=Cc2c(ccc(C(=O)/C=C/c3ccccc3)c2O)O1,inactive
21,O=C(NC1CC1)c1cccc(Br)c1,inactive
22,COC(=O)C[C@@H]1C=C[C@@H](NC(=O)c2ccc3c(c2)OCO3)[C@@H](CO)O1,inactive
23,COc1ccc(CN(Cc2ccccc2)C(=O)c2ccc(O)cc2)cc1COc1ccc(NC(C)=O)cc1,inactive
24,Clc1ccc(Cc2nnc(-c3cccs3)o2)cc1,inactive
25,COc1ccc(NC(=O)CN2CCN(S(=O)(=O)c3ccc(F)cc3)CC2)cc1Cl,inactive

row,Compound,Potency
1,O=c1oc2ccc(C#CC3(O)CCCCC3)cc2cc1-n1cc(-c2ccsc2)nn1,31.6 µM (active)
2,O=C(NCc1ccc(F)cc1)c1cc(C2CCCCN2C(=O)c2ccccn2)on1 (centres undefined),inactive
3,CC1(C(=O)Nc2ccc3c(c2)OCCO3)CCN1C(=O)Cc1cc(F)ccc1F (centres undefined),inactive
4,CCOc1ccc(NC(=O)N(CC(C)C)CC(C)C)cc1,inactive
5,CN(C)c1ccc(/C=C2\C=Cc3ccccc32)cc1Br,inactive
6,CN1OC[C@@H]2CN[C@H](c3ccc(-c4ccccc4)cc3)C[C@@H]21,inactive
7,CC(C)(C)Cc1c(C2CCCCC2)nc2ccc(Br)cn12,inactive
8,O=C(O)C1=C/C(=C/C=[N+]2c3cc(O)c(O[C@H]4OC(CO)[C@@H](O)[C@@H](O)[C@@H]4O)cc3C[C@@H]2C(=O)[O-])C[C@H](C(=O)O)N1 (some centres undefined),inactive
9,O=C(NCCCO)/C(=C\C=C\c1ccccc1)NC(=O)c1ccccc1Cl,28.2 µM (active)
10,OC[C@@H]1CN(Cc2ccncc2)C[C@H](n2cnc3c(N4CCN(c5ccccc5)CC4)ncnc32)O1,inactive
11,CC1(C)OC(=O)C2=C(C[C@@H](C3CC3)O[C@H]2CCc2cccc(Cl)c2)O1,inactive
12,Cc1ccc([C@@H]2CC(=O)[C@@H]3CN(S(=O)(=O)c4ccc(C)cc4)[C@H](c4ccccc4F)C[C@@H]3N2S(=O)(=O)c2ccc(Cl)cc2)cc1,inactive
13,CCOC(=O)CSc1nnc(CNC(=O)c2cccs2)n1-c1cc(OC)ccc1OC,inactive
14,O=S1(=O)CC(N2CCC(Cc3ccccc3)CC2)CN1Cc1ccccc1 (centres undefined),inactive
15,COc1ccc(C(C)(O)c2nc(-c3cc(F)cc(F)c3)cs2)cc1 (centres undefined),inactive
16,Cc1ccc(O)c(CCc2ccccc2)n1,28.2 µM (active)
17,Cc1occc1C(=O)Nc1nnc(-c2ccncc2)s1,31.6 µM (active)
18,O=C1COc2ccc(C(=O)COC(=O)c3ccccc3Cl)cc2N1,inactive
19,COc1ccc(C2=Nc3cc(C)ccc3OC2)cc1,28.2 µM (active)
20,Cn1c(=O)c2c(n3c4ccccc4nc13)NC(=O)CC2c1cccc(Cl)c1 (centres undefined),inactive
21,COc1ccc(S(=O)(=O)N[C@@H]2C=C[C@@H](CC(=O)N3CCc4ccccc4C3)O[C@@H]2CO)cc1,inactive
22,COc1ccc(OCCn2ccnc2C)cc1,3.16 µM (active)
23,C#CC(C)(C)NC(=O)c1cnc(-c2ccccc2)nc1-c1ccccc1,inactive
24,Cc1ccc(OCC(=O)Nn2cnc3ccccc32)cc1,inactive
25,CCC(C)(C)C1CCC(=NNC(=O)c2ccc(Br)o2)CC1 (centres undefined),25.1 µM (active)

row,Compound,Potency
1,O=C(Cc1cccc2ccccc12)Nc1ccc2oc(-c3ccccc3)nc2c1,20 µM (active)
2,COc1ccc(-c2csc(Nc3cccc(C)n3)n2)cc1OC,inactive
3,CCc1nc2ccc(C(=O)NC3CCN(Cc4ccccc4)CC3)cn2c1N(CC)CCOC,inactive
4,COc1ccc(-c2nc(SCC(=O)N3CCCCC3C)n[nH]2)cc1 (centres undefined),inactive
5,COc1ccc(Cn2ccn(CC(=O)Nc3cc(C)ccc3C)c(=O)c2=O)cc1,inactive
6,O=C(COc1ccccc1[N+](=O)[O-])N/N=C/c1ccc[nH]1,31.6 µM (active)
7,O=C(O)c1ccc(/C=N/NC(=O)c2ccc(Br)cc2)cc1,inactive
8,Cc1ccc(NC(=O)Cn2sc3ccccc3c2=O)cc1,inactive
9,O=C(OCC(=O)N1CCN(C(=O)c2ccco2)CC1)c1c(Cl)cccc1Cl,31.6 µM (active)
10,COc1ccc([C@H]2CC(=O)C[C@@H](CCn3cc(CC4CCCC4)nn3)O2)cc1,inactive
11,CCOc1ccc(CCNC(=O)Cn2nc(CC)n3c(cc4sc(CC)cc43)c2=O)cc1OCC,inactive
12,O=C(/C=C/c1ccc(Cl)cc1)Nc1ccc(S(=O)(=O)Nc2ncccn2)cc1,inactive
13,O=C(COc1ccccc1Cl)Nc1ccc2nc(SCC(=O)N3CCCC3)sc2c1,inactive
14,c1ccc2[nH]c(-c3nc4ccccc4[nH]3)nc2c1,7.08 µM (active)
15,O=C(Nc1ccc(Cl)cc1)c1csc([C@@H]2O[C@H](CO)[C@H](O)[C@H](O)[C@H]2O)n1,inactive
16,O=C(C[C@H]1C[C@H]2c3cc(NS(=O)(=O)c4ccc(F)cc4)ccc3O[C@H]2[C@H](CO)O1)NCc1cc(F)ccc1F,inactive
17,COc1ccccc1/C=C/c1nc(C#N)c(NC(C)c2ccccc2)o1 (centres undefined),inactive
18,O=C(O)CCC(=O)N(Cc1ccccc1)Cc1ccccc1,inactive
19,CCCCCCCCN1C(=O)[C@H](CC(=O)NCc2cccc3ccccc23)C[C@@]2(C(=O)OC)CCCCC=C12,inactive
20,O=C(O)c1ccccc1-c1ccccc1C(=O)NCCc1ccccc1,inactive
21,O=c1oc2cc(O)ccc2cc1-c1ccc(F)cc1,14.1 µM (active)
22,O=C(CNC(=O)c1ccco1)OCC(=O)c1ccccc1,25.1 µM (active)
23,Cc1nn(-c2ccccc2)nc1C(=O)OCC(=O)N1CCCCC1C (centres undefined),10 µM (active)
24,FC(F)(F)c1cc(-c2ccco2)nc(NCc2ccc(Cl)cc2)n1,28.2 µM (active)

# Reference: PubChem BioAssay AID651965 (National Center for Advancing Translational Sciences (NCATS), 2013)
